Test results published in PubChem BioAssay (NCI).
Compounds without any hit were thinned out: in the full panel of roughly 83,000, 20% have a hit.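 Activity criterion: percent growth below 10, measured after cells in 96-well plates were exposed to a single compound concentration for 48 hours.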 A number with no mark means an inactive call. The source made the active and inactive calls.

Legend:
Test in all cases: NCI-60 one-dose screen, 48 h (100 = growth as untreated, 0 = no growth, -100 = all killed)
Details in all cases: 10 µM unless noted
HCT-15 colon = test system: HCT-15 colon
HT29 colon = test system: HT29 colon
SNB-75 CNS = test system: SNB-75 CNS
SNB-19 CNS = test system: SNB-19 CNS
U251 CNS = test system: U251 CNS
PC-3 prostate = test system: PC-3 prostate
SK-MEL-5 melanoma = test system: SK-MEL-5 melanoma
UACC-62 melanoma = test system: UACC-62 melanoma
LOX IMVI melanoma = test system: LOX IMVI melanoma
SK-MEL-28 melanoma = test system: SK-MEL-28 melanoma

SMILES | growth (HCT-15 colon) | growth (HT29 colon) | growth (SNB-75 CNS) | growth (SNB-19 CNS) | growth (U251 CNS) | growth (PC-3 prostate) | growth (SK-MEL-5 melanoma) | growth (UACC-62 melanoma) | growth (LOX IMVI melanoma) | growth (SK-MEL-28 melanoma)
Cc1ccc(C(=O)Cc2ccccc2)c(O)c1 | 102% | 110% | 97.8% | 95.4% | 98.9% | 99.8% | 108% | 90.4% | 98% | 117%
Cn1cc(NC(=O)Nc2cc(C(=O)O)n(C)c2)cc1C(=O)O | 113% | 107% | 103% | 118% | 100% | -76.4% (active) | 93.6% | 90% | 98.1% | 121%
COC(=O)C1=CCC(n2cnc3c(N)ncnc32)O1 (stereo not given) | 109% | 103% | 98.1% | 104% | 104% | 98% | 104% | 92.8% | 96.4% | 115%
Cn1c(=O)c2[nH]c(=S)n(Cc3ccccc3)c2n(C)c1=O | 102% | 111% | 84.9% | 99.1% | 110% | 98.2% | 102% | 91.8% | 88.1% | 122%
COC(=O)[C@H](CCCCNC(=O)OCc1ccccc1)NC(=O)[C@@H](NC(=O)Nc1cc(C(F)(F)F)cc(C(F)(F)F)c1)C(C)C | 13.4% [100 µM] | -60.8% [100 µM] (active) | -88.7% [100 µM] (active) | 28% [100 µM] | -88% [100 µM] (active) | -83.9% [100 µM] (active) | -43.4% [100 µM] (active) | -83.6% [100 µM] (active) | -83.3% [100 µM] (active) | -86.3% [100 µM] (active)
COC(=O)[C@H](Cc1cn(C)cn1)NC(=O)[C@H](Cc1ccccc1)NC(=O)Nc1cc(C(F)(F)F)cc(C(F)(F)F)c1 | -77.3% [100 µM] (active) | -82.4% [100 µM] (active) | -98.2% [100 µM] (active) | -95.9% [100 µM] (active) | -95.6% [100 µM] (active) | -95.6% [100 µM] (active) | -97.1% [100 µM] (active) | -97.4% [100 µM] (active) | -84.7% [100 µM] (active) | -96.6% [100 µM] (active)
CCOC(=O)C(C(=O)OCC)C1CCCCC1 | 99% | 102% | 87.6% | 102% | 86% | 94.3% | 109% | 99.2% | 110% | 106%
CCN(CC)CCSc1ncnc2c1cnn2-c1ccc(S(N)(=O)=O)cc1 | 89% | 85.7% | 108% | 107% | 92.9% | 85.7% | 79.1% | 92.7% | 87% | 92.8%
O=C1NC(=O)/C(=C\c2ccco2)S1 | 100% | 114% | 97.7% | 101% | 101% | 101% | 99.9% | 91.7% | 91.5% | 113%
NS(=O)(=O)c1ccc(-n2nc(-c3ccc(Br)cc3)ccc2=O)cc1 | 43% [100 µM] | 63.9% [100 µM] | 8.35% [100 µM] (active) | 36.5% [100 µM] | 11.2% [100 µM] | 78.2% [100 µM] | 65.1% [100 µM] | 53.6% [100 µM] | 68.1% [100 µM] | 80.9% [100 µM]
O=C1C=CC(=O)N1c1ccccc1N1C(=O)C=CC1=O | 99.6% | 99.2% | 91.7% | 91% | 108% | 97.5% | 106% | 87.4% | 97.2% | 114%
Oc1c(Cl)cc(Oc2cc(Cl)c(O)c(CN3CCOCC3)c2)cc1CN1CCOCC1 | 82.1% | 105% | 88.1% | 86.2% | 96.9% | 81% | 87.5% | 66.8% | 83.3% | 126%
Cc1c2oc3c(C)ccc(C(=O)OC(C)C4NC(=O)C(C(C)C)N(C)C(=O)CN(C)C(=O)C5CCCN5C(=O)C(C(C)C)NC4=O)c3nc-2c(C(=O)OC(C)C2NC(=O)C(C(C)C)N(C)C(=O)CN(C)C(=O)C3CCCN3C(=O)C(C(C)C)NC2=O)c(N)c1=O (stereo not given) | 7.36% (active) | -29.2% (active) | -73.8% (active) | 3.31% (active) | 14.8% | 10.4% | -92% (active) | -71% (active) | 4.35% (active) | -20.8% (active)
Cc1n(Cc2ccc3ccccc3c2)c2ccccc2[n+]1Cc1ccc2ccccc2c1 | 15.7% | -53.3% (active) | -46.2% (active) | -91.7% (active) | -87.6% (active) | -68.1% (active) | -97.6% (active) | -57.9% (active) | -89% (active) | -58% (active)
O=C1/C(=C\c2coc3ccccc3c2=O)c2ccccc2N1c1c(Cl)cccc1Cl | 24.7% | 47.6% | 62.7% | 62.6% | 36% | 31.8% | 20.3% | 36.6% | 37.1% | 47.3%
CCCCCc1c(C)[nH]c(/C=C2\N=C(c3ccc[nH]3)C=C2OCc2ccccc2)c1C | -60% [100 µM] (active) | -80.9% [100 µM] (active) | -78.1% [100 µM] (active) | -92.8% [100 µM] (active) | -93.7% [100 µM] (active) | -69.5% [100 µM] (active) | -66.9% [100 µM] (active) | -92.7% [100 µM] (active) | -62.6% [100 µM] (active) | -89.8% [100 µM] (active)
OCc1n(Cc2ccc3ccccc3c2)cc[n+]1Cc1ccc2ccccc2c1 | 100% | 36.6% | 34.8% | 44.5% | 60% | 37.8% | -28% (active) | 12.8% | 45.4% | 24.9%
c1ccc2nc(N/N=C3\CCCCC3C3CCCCC3)ccc2c1 (stereo not given) | 33.5% | 26.6% | 70.2% | 76% | 41.6% | 14% | 39.7% | 50.8% | 23.4% | 62.6%
COc1ccc2nc(-c3ccc(Cl)cc3)cc(-c3nnc(SCC(=O)Nc4ccc(C(C)=O)cc4)n3-c3ccccc3)c2c1 | 101% | 78.6% | 81% | 105% | 101% | 87.3% | 103% | 97.7% | 105% | 107%
O=C1C(=O)c2c(nc3ccc(Cl)cn23)-c2ccccc21 | -100% (active) | -84.8% (active) | -87.7% (active) | -100% (active) | -100% (active) | -86.6% (active) | -100% (active) | -100% (active) | -100% (active) | -100% (active)
O=C(O)CCC(=O)OC[C@@H](NC(=O)C(Cl)Cl)[C@H](O)c1ccc([N+](=O)[O-])cc1 | 93.9% | 95.8% | 88% | 99.4% | 99.3% | 87.5% | 89.8% | 98% | 96.7% | 106%
CCOC(CNCc1cc(C)c2[nH]c3ccccc3c2c1C)OCC | 80.7% | 53.1% | 73.6% | 78.6% | 83.2% | 58.6% | 79.8% | 77.9% | 77.2% | 97.3%
COc1ccc([N+](=O)[O-])c(S(=O)(=O)c2ccc(Cl)cc2)n1 | 27.2% | 73.7% | 78% | 92% | 95.6% | 92.3% | 91.6% | 89.1% | 10.7% | 82%
CCOC(=O)c1cc2oc(/C=C/c3cc(=O)c4cc(Cl)ccc4o3)cc2[nH]1 | 105% | 96.6% | 73% | 92.1% | 92.5% | 85.2% | 68.2% | 75.8% | 101% | 91.4%
Cc1cc(Cl)ccc1Nc1nc(C(F)(F)F)ccc1C(=O)N/N=C/c1ccc(Cl)cc1 | 5.02% (active) | 3.44% (active) | -21.9% (active) | 14.6% | 2.95% (active) | -2.59% (active) | -13.8% (active) | -0.152% (active) | 0.0613% (active) | 20.9%
Nc1ccc2c(c1)Cc1cc(Cl)c(Cl)cc1-2 | 51.5% | 93.1% | 84% | 46.2% | 34.6% | 68.5% | 43.4% | 63.4% | 76.1% | 78.6%
